Pf Dd2 growth: P. falciparum Dd2 growth inhibition | 2.3% of 94,000 active | activity change, % at 10 µM | SYBR Green, 72 h; hits give low values; in the data active = activity change below about -80%; inconclusive = no clear call, values can overlap the other calls
T cruzi growth-1: T. cruzi proliferation inhibition; inhibition, % at 8.34 µM; T. cruzi beta-gal in NIH3T3, GalScreen luminescence, 90 h; 5.9% of 77,000 active;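 active = mean inhibition above about 93%, with at least 55% of replicates each passing it, limit read from the data, passing the limit was not always enough; inconclusive = only one of those two conditions holds; inactive = neither condition holds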
C diff HTS: inhibitors of Clostridium difficile growth; Clostridium difficile clinical isolate growth, OD600, 24 h; hits give low values; growth activity, negative = inhibition, % at 16 µg/mL (by protocol); 0.25% of 86,000 active;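 active = mean growth activity at or below -80% and every replicate also at or below -80%; inconclusive = mean at or below -80% but some replicate above -80%; inactive = mean growth activity above -80%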;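 note: 0% = DMSO wells and -100% = levofloxacin 16 µg/mL wells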
T cruzi growth-2: blocks T. cruzi growth in NIH3T3 host cells; T. cruzi beta-gal in NIH3T3, GalScreen luminescence, 90 h; 72% of 5,600 active; shares compounds with T cruzi growth-1; inhibition, % at 8.35 µM; AID 651739;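 active = mean replicate inhibition above about 95% and at least 55% of replicates individually reaching it, limit read from the data; inconclusive = only one of the two criteria is met; inactive = neither criterion is met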
T cruzi growth-3: blocks T. cruzi growth in NIH3T3 host cells; shares compounds with T cruzi growth-1; T. cruzi beta-gal in NIH3T3, GalScreen luminescence, 90 h; inhibition, % at 2.09 µM; 21% of 5,600 active;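 active = mean inhibition above about 95%, with at least 55% of replicates also reaching it, limit read from the data; inconclusive = meets just one of the two conditions; inactive = meets neither condition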;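 note: plate controls were neutral control median for no effect and positive control median for full effect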
NIH3T3 tox: cytotoxicity in mouse NIH/3T3 fibroblasts | AID 651742 | 14% of 5,600 active | cytotoxicity (signal decrease), % at 8.35 µM | NIH/3T3 viability, CellTiter-Glo ATP luminescence, 90 h | shares compounds with T cruzi growth-1;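 active = mean signal decrease across replicates above about 35% based on untreated-well scatter, with enough replicates individually passing, limit read from the data; inconclusive = no rule stated though some were filed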;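 note: 0% = median of neutral control wells and 100% = median of positive control wells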
3T3 cytotox 2: NIH/3T3 (mouse) viability loss | inhibition, % at 24.9 µM | NIH/3T3 viability, CellTiter-Glo ATP luminescence, 90 h | shares compounds with T cruzi growth-1 | 56% of 5,600 active | AID 651744;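 active = mean loss of cell viability signal at or above a set limit, and enough replicates individually reaching it; inconclusive = meets only the mean limit or only the replicate share; inactive = meets neither condition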;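 note: 0% = median of neutral control wells and 100% = median of positive control wells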
* marks the source's active call; other numbers are inactive results; ? = inconclusive; / = not tested or not shown. An excerpt weighted towards active compounds, which were near 6.7% of everything screened.

SMILES | Pf Dd2 growth | T cruzi growth-1 | C diff HTS | T cruzi growth-2 | T cruzi growth-3 | NIH3T3 tox | 3T3 cytotox 2
COc1ccccc1-c1ccc([C@H]2[C@@H](C#N)N(C(=O)C3CC3)[C@@H]2CO)cc1 | 9.2 | 102.7* | 7.6 | 109.8* | 45.0 | 3.2 | 34.8*
COCC(=O)N(C)C[C@@H]1Oc2cc(-c3ccc(F)cc3)ccc2S(=O)(=O)N([C@@H](C)CO)C[C@H]1C | -5.7 | -12.1 | -2.9 | / | / | / | /
C[C@@H]1CN([C@H](C)CO)C(=O)c2cc(NC(=O)c3ccncc3)ccc2O[C@@H](C)CCCCO[C@H]1CN(C)Cc1ccccc1 | -21.7 | 98.1* | -3.2 | 58.8 | -33.2 | -4.9 | 1.4
CCCNC(=O)N1CC2(C1)[C@H](c1ccccc1)[C@H](CO)N2CC1CCCC1 | 12.2 | / | 6.0 | / | / | / | /
C[C@@H]1CN([C@H](C)CO)C(=O)c2c(c3ccccc3n2C)-c2ccccc2CO[C@@H]1CN(C)Cc1ccc2c(c1)OCO2 | -58.9 | / | 29.6 | / | / | / | /
C[C@H]1CN([C@@H](C)CO)C(=O)c2cc(NC(=O)Cc3cn(C)c4ccccc34)ccc2O[C@@H]1CN(C)C(=O)Nc1ccc(F)cc1 | -17.0 | 19.2 | 1.4 | / | / | / | /
Cc1ccc(S(=O)(=O)N(C)C[C@@H]2OCCCC[C@@H](C)Oc3ccc(NC(=O)c4ccccc4)cc3C(=O)N([C@@H](C)CO)C[C@@H]2C)cc1 | -79.9 | 59.3 | / | / | / | / | /
O=C(C1CCOCC1)N1C[C@H]2[C@@H](c3ccccc31)[C@@H](CO)N2C(=O)Nc1cccc(F)c1 | 3.3 | -16.4 | 3.4 | / | / | / | /
N#C[C@H]1[C@@H](c2ccc(/C=C/c3ccccc3)cc2)[C@@H](CO)N1C(=O)C1CCCC1 | -14.5 | ? | 9.0 | 95.3* | 49.6 | 22.8 | 27.1*
CCC(=O)Nc1ccc2c(c1)C(=O)N(C)C[C@H](OC)[C@@H](C)CN(C(=O)CN1CCOCC1)[C@H](C)CO2 | / | -35.3 | / | / | / | / | /
C[C@H](O)C#Cc1ccc([C@@H]2[C@@H](CO)N3CCCCN(S(=O)(=O)c4ccccc4)C[C@H]23)cc1 | -37.9 | 110.6* | -8.0 | 60.8 | -17.6 | 15.9 | 8.4
C[C@@H]1CN([C@@H](C)CO)C(=O)c2cccc(NC(=O)c3cnccn3)c2O[C@H]1CN(C)C(=O)Nc1cccc2ccccc12 | -20.5 | 13.6 | 0.1 | / | / | / | /
COc1ccc(S(=O)(=O)Nc2ccc3c(c2)C(=O)N([C@H](C)CO)C[C@H](C)[C@H](CN(C)Cc2ccccc2)OCCCC[C@@H](C)O3)cc1 | 25.6 | -31.1 | -5.8 | / | / | / | /
C[C@@H]1CCCCO[C@@H](CN(C)Cc2ccc(C(=O)O)cc2)[C@H](C)CN([C@@H](C)CO)C(=O)c2cc(N(C)C)ccc2O1 | 23.6 | 29.5 | 0.6 | / | / | / | /
CCCC#Cc1ccc([C@H]2[C@H](CO)N3CCCCN(Cc4cncnc4)C[C@@H]23)cc1 | -0.8 | 55.2 | 0.1 | / | / | / | /
C[C@@H]1CCCCO[C@@H](CN(C)C(=O)Nc2ccc3c(c2)OCO3)[C@@H](C)CN([C@@H](C)CO)C(=O)c2cc(NC(=O)CCCN(C)C)ccc2O1 | -3.3 | / | -2.1 | / | / | / | /
CNC[C@H]1OCCCC[C@@H](C)Oc2ccc(NC(=O)Nc3ccc(C(F)(F)F)cc3)cc2C(=O)N([C@@H](C)CO)C[C@H]1C | -20.0 | 24.6 | 14.6 | / | / | / | /
COc1ccc(S(=O)(=O)N(C)C[C@@H]2OCCCC[C@@H](C)Oc3ccc(NC(=O)C4CCCCC4)cc3C(=O)N([C@@H](C)CO)C[C@@H]2C)cc1 | -80.0 | 98.6* | -2.4 | 94.1 | 56.7 | 11.6 | 72.4*
COc1cccc(S(=O)(=O)N(C)C[C@@H]2Oc3cc(C#CCC(C)C)ccc3S(=O)(=O)N([C@H](C)CO)C[C@@H]2C)c1 | -78.2 | 68.0 | 35.7 | / | / | / | /
CCCC#Cc1ccc([C@@H]2[C@@H](CO)N3CCCCN(Cc4cccnc4)C[C@H]23)cc1 | -65.5 | ? | 6.8 | 101.6* | 35.5 | 7.5 | 81.9*
COc1ccc2c3c([nH]c2c1)[C@H](CO)N(C(=O)c1ccccc1)CC31CN(Cc2cccnc2)C1 | -15.4 | / | -1.4 | / | / | / | /
COc1ccc(S(=O)(=O)Nc2ccc3c(c2)C(=O)N([C@@H](C)CO)C[C@@H](C)[C@H](CN(C)C(=O)Nc2cccc4ccccc24)OCCCC[C@H](C)O3)cc1 | -70.6 | 61.1 | -7.4 | / | / | / | /
